An excerpt weighted towards active compounds, which were near 9% of everything screened.
HPGD block: qHTS Assay for Inhibitors of HPGD (15-Hydroxyprostaglandin Dehydrogenase). purified HPGD, NADH fluorescence kinetic, PGE2 substrate. Potency, µM, for the others: at the top dose activity change, negative = inhibition, most hits filed as inhibitors. actives 4.3% (n = 150,000). AID 894, 2007; active = well fitted inhibition curve with a large enough effect, not every such curve was filed as active; inconclusive = small, poorly fitted or top-dose-only effect, or another doubt; inactive = no such curve, though single readings can be large or run the other way; note: % is set by controls: 0 for no effect and ±100 for the full control effect
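NADH formation kinetics: reaction with 30 uM PGE2 and 1 mM NAD+ (final), 20 nM enzyme, Tris-HCl pH 8 with Tween 20, after 15 min compound preincubation at room temperature. Fluorescence change, last versus first of five reads.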
HttQ103 aggreg: qHTS Multiplex Assay to Identify Dual Action Probes in a Cell Model of Huntington: Aggregate Formation (GFP). PC12 HttQ103-GFP aggregates, Acumen cytometry, 40 h. Potency, µM (highest dose often 46.1 µM), inactives show at the top dose activity change, negative = inhibition, most hits filed as inhibitors. actives 1.1% (n = 220,000); note: % is set by controls: 0 for no effect and ±100 for the full control effect; nearly all actives have a fitted effect of over 60% in size
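PC12 cells with ecdysone-inducible HTT exon1 Q103-GFP, induced by 100 nM tebufenozide, given compounds in a concentration series. GFP aggregates (1–25 um, 6 SD above background) counted in lysates by laser-scanning cytometry, 488 nm excitation.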
HTT cytoprotect: qHTS Multiplex Assay to Identify Dual Action Probes in a Cell Model of Huntington: Cytoprotection (ATP). Potency, µM (titrated, usually from 56.4 µM), for inactives: cytoprotection (ATP increase), actives largely listed as activators. PC12 HTT-Q103 induced, cytoprotection, ATP luminescence, 40 h. AID 1471, 2008. actives 0.14% (n = 230,000); note: % of control where 0% means no effect; nearly all actives have a fitted effect of over 45% in size
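Huntington model: PC12 line, ecdysone-inducible HTTQ103 exon1–GFP, tebufenozide 100 nM. Test articles in a dose series. Endpoint luminescence from cellular ATP.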
ALDH1A1 inh: qHTS Assay for Inhibitors of Aldehyde Dehydrogenase 1 (ALDH1A1) | Potency, µM (titrated, usually from 75.3 µM), for the others: top-dose activity, negative = inhibition, hits mostly inhibitors | Aldehyde dehydrogenase 1A1 (Homo sapiens), P00352 | AID 1030, 2008 | actives 7.3% (n = 220,000) | Purified ALDH1A1, NADH fluorescence, propionaldehyde substrate; active = well fitted inhibition curve with a large enough effect, not every such curve was filed as active; inconclusive = small, poorly fitted or top-dose-only effect, or another doubt; inactive = no such curve, though single readings can be large or run the other way;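 note: plate controls were no enzyme wells and a reference inhibitor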
Target sequence (P00352 whole entry, looked up): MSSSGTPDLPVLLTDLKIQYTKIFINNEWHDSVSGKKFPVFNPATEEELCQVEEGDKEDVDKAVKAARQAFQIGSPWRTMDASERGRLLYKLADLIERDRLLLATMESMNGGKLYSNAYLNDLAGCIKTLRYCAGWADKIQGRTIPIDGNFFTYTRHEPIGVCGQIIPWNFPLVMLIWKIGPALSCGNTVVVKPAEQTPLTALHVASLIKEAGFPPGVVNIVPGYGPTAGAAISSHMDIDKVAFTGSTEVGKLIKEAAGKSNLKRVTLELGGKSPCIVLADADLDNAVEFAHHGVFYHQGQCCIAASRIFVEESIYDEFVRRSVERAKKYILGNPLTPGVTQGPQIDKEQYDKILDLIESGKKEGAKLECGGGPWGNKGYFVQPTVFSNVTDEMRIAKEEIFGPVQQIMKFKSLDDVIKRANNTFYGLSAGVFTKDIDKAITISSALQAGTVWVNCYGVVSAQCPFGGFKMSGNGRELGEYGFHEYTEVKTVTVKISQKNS
LMNA splice mod: qHTS Assay for Modulators of Lamin A Splicing; HeLa LMNA splicing GFP/RFP minigene ratio, 48 h; Potency, µM (titrated, usually from 46.1 µM), inactives show at the top dose ratio change, negative = inhibition, hits mostly inhibitors; actives 0.01% (n = 200,000); AID 1487, 2009; active = well fitted inhibition curve with a large enough effect in the signal ratio, with a control signal flat, not every such curve was filed as active; inconclusive = small, poorly fitted or top-dose-only effect, or effect the other way, or a change in a side signal; the % refers to the signal ratio; note: % is set by controls: 0 for no effect and ±100 for the full control effect
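Read-out is the ratio of GFP to DsRed2 object intensity, acquired by 488 nm laser-scanning cytometry on HeLa lamin A-EGFP minigene reporter cells. Compound incubation 48 hrs at 37 °C in Opti-MEM with 2% FBS; DMSO 0.5% final.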
Luc counter: Counterscreen for Luciferase (Kinase-Glo TM) Inhibition. Potency, µM (top dose mostly 38.3 µM), without a hit: at the top dose activity change, negative = inhibition, actives largely listed as inhibitors. Kinase-Glo luciferase, ATP luminescence, 8 min. Luciferin 4-monooxygenase (Photuris pensylvanica), Q27757. actives 0.28% (n = 200,000); note: % is set by controls: 0 for no effect and ±100 for the full control effect; nearly all actives have a fitted effect of over 60% in size
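Inhibition of Kinase-Glo luciferase light generation was assessed at 10 uM ATP in pH 7.2 imidazole buffer, with luminescence measured after eight minutes at ambient temperature.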
* hit, by the source's call; ? = inconclusive; / = not tested or not shown; [ ] = remark or other dose. Unless noted, calls come from the whole dose curve; as a rule, active = well fitted curve in the direction sought with a large enough effect; inconclusive = small, poorly fitted or top-dose-only effect, or another doubt; inactive = no such curve, though single readings can be large; an effect the other way counts as inactive or inconclusive. Potency is the fitted concentration of half-maximal effect.

SMILES	HPGD block	HttQ103 aggreg	HTT cytoprotect	ALDH1A1 inh	LMNA splice mod	Luc counter
O=C1[C@H]2[C@@H](C(=O)N1c1cccc3ccccc13)C1(C(=O)c3ccccc3C1=O)N1CCC[C@@H]21	-13%	?	-24%	11µM*	4%	10%
CC1(C)Cc2nc3nc(SCC(=O)NCc4ccccc4)n(-c4ccccc4)c(=O)c3cc2CO1	-7%	18%	1%	3.5µM*	2%	0%
CC(C)(C)c1ccc(S(=O)(=O)NCc2ccc(C(=O)N3CCOCC3)cc2)cc1	-11%	7%	8%[10 µM]	11µM*	5%	-4%
O=C(Cn1cnc2ccccc21)OCC(=O)N1CCCc2ccccc21	-4%	-4%[9.22 µM]	-5%[10 µM]	14µM*	-1%	0%
COc1ccccc1NC(=O)CN(Cc1ccco1)C(=O)c1ccc(Cl)nc1	/	-2%	15%	16µM*	5%[46 µM]	-1%
CCOC(=O)C(Oc1ccc(=O)n(-c2ccccc2)n1)C(C)=O (configuration not stated)	-7%	-8%[9.22 µM]	2%	18µM*	-1%	0%
O=C(O)C1CCC(N2C(=O)C3CCCCC3C2=O)CC1 (configuration not stated)	2%	-2%[9.22 µM]	13%	4%	7%	0%
Fc1ccc(Nc2nc(Oc3ccc4c(c3)OCO4)nc(N3CCOCC3)n2)c(F)c1	-4%	-3%	15%	12%	1%	-2%
c1coc(-c2nnc3sc(Cc4cccs4)nn23)c1	?	?	-52%[10 µM]	20µM*	-16%	-8%
COc1ccc(OCC(=O)Nc2ccc(N3CCOCC3)cc2)c([N+](=O)[O-])c1	/	-12%	-23%	28µM*	/	0%
COC(=O)C1C2C=CC3(CN(c4cccc(C)c4)C(=O)C13)O2 (configuration not stated)	-7%	1%	-10%	9%	-4%	7%
CCOc1ccccc1NC(=O)C1=C(C)NC(=S)NC1c1cccs1 (configuration not stated)	-14%	-5%	/	0.63µM*	?	0%
COc1cc(NC(=S)NC(=O)c2ccccc2C)ccc1NC(=O)c1cccs1	?	-1%	0%[10 µM]	25µM*	?	3%
Nc1cc2nsnc2cc1Br	-16%	3%	6%	7.9µM*	17%	-1%
CC(Cc1ccccc1)C(=O)N1CCN(C)CC1 (configuration not stated)	-29%	1%	-5%	4%	5%	0%
CCN(CC)CCCNC(=O)CN1C(=O)CCn2nc(-c3cn(C)c4ccccc34)cc21	/	/	/	/	18%[46 µM]	/
COC(=O)CS(=O)(=O)c1ccsc1C(=O)Nc1ccc(F)c(F)c1	/	-2%	26%	0%	/	2%
FC(F)(F)c1cccc(CNc2ncccc2-c2nc3cc(Cl)ccc3o2)c1	?	5%	-3%	?	15%	-1%
CCOC(=O)c1c(C(=O)OCC)c(C)n(N2C(=O)CSC2=S)c1C	-14%	0.89µM*	6%[10 µM]	1%	4%	0%
COC(=O)c1c(NC(=O)Cc2cccs2)sc2c1CCC(C)C2 (configuration not stated)	13µM*	-31%	-12%[10 µM]	14µM*	-9%	5%
C/C(NC(=O)c1ccccc1F)=C1\C(=O)C[C@@H]2[C@H]1C2(C)C	/	-4%	7%	-13%	0%	/
N#C/C(=C(/O)CN1CCOCC1)c1nc(-c2ccccc2)cs1	-11%	-3%	-21%[0.074 µM]	1%	2%	-2%
